Laboratory results taken from paper PMC5913336, “True equilibrium measurement of transcription factor-DNA binding affinities using automated polarization microscopy”.

Each sequence was assayed against T1, Eip93f (Drosophila melanogaster, UniProt Q9VD60 752-830) (assay: FP; 33 mM phosphate pH 7.0, 90 mM NaCl, 0.01% Tween 20, 0.1 mM DTT, 0.5% agarose; room temperature). Conditions: tags: N-GST (pGEX-6P-1, kept); dsDNA, one strand shown.
T1 sequence: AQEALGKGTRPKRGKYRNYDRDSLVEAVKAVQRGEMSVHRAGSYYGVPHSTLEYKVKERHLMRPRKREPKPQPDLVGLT
With CATAGCCGAGAATCG the binding signal was 22.5 Kd / Kd of best base at the position.
For CAGAGCCGAAAATCG, the binding signal was 1.49 Kd / Kd of best base at the position.
In the case of CATAGCCGTAAATCG, the binding signal is reported as 13.1 Kd / Kd of best base at the position.
In the case of CATCGCCGAAAATCG, the binding signal is reported as 2.02 Kd / Kd of best base at the position.
For CATAGCCGAAAACCG, the binding signal was 1.78 Kd / Kd of best base at the position.
CATAGCCGAAATTCG was tested, and the binding signal was 1.52 Kd / Kd of best base at the position.

What follows are sequences tested against T2, Br (Drosophila melanogaster, UniProt Q24206 697-775) in the same assay as above. Conditions: tags: N-GST (pGEX-6P-1, kept); dsDNA, one strand shown.
T2 sequence: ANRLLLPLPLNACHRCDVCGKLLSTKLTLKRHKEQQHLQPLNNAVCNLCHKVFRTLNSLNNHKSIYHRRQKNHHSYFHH
In the case of GGAATCAGAAAAC, the binding signal is reported as > 1590 Kd / Kd of best base at the position.
In the case of GGTATTAGAAAAC, the binding signal is reported as 2.13 Kd / Kd of best base at the position.
In the case of GGAATTAGAATAC, the binding signal is reported as 1.82 Kd / Kd of best base at the position.
For GGAATTAGCAAAC, the binding signal was 6.43 Kd / Kd of best base at the position.
In the case of AGAATTAGAAAAC, the binding signal is reported as 1.96 Kd / Kd of best base at the position.
In the case of GGCATTAGAAAAC, the binding signal is reported as 2.73 Kd / Kd of best base at the position.
GGAATTAAAAAAC was tested, and the binding signal was > 1590 Kd / Kd of best base at the position.
In the case of GGAAGTAGAAAAC, the binding signal is reported as 40.3 Kd / Kd of best base at the position.
With GGAATTAGAAGAC the binding signal was 1.24 Kd / Kd of best base at the position.
For TGAATTAGAAAAC, the binding signal was 2.02 Kd / Kd of best base at the position.
With GGAATTAGACAAC the binding signal was 3.07 Kd / Kd of best base at the position.
With GGAATTATAAAAC the binding signal was 59.2 Kd / Kd of best base at the position.
With GGAAATAGAAAAC the binding signal was 7.11 Kd / Kd of best base at the position.
With GGAATTAGAAAAG the binding signal was 1.23 Kd / Kd of best base at the position.
GGAATTGGAAAAC was tested, and the binding signal was 438 Kd / Kd of best base at the position.
In the case of GGAATTAGAAACC, the binding signal is reported as 1.42 Kd / Kd of best base at the position.
GGAATTAGAAAAC showed a Kd of about 6.3 nM.
GGAATTAGAAAGC was tested, and the binding signal was 1.36 Kd / Kd of best base at the position.
For GCAATTAGAAAAC, the binding signal was 3.05 Kd / Kd of best base at the position.
In the case of GAAATTAGAAAAC, the binding signal is reported as 2.08 Kd / Kd of best base at the position.
In the case of GTAATTAGAAAAC, the binding signal is reported as 2.7 Kd / Kd of best base at the position.
GGAATTAGAACAC was tested, and the binding signal was 1.98 Kd / Kd of best base at the position.
In the case of GGACTTAGAAAAC, the binding signal is reported as 2.43 Kd / Kd of best base at the position.
In the case of GGAATTCGAAAAC, the binding signal is reported as > 1590 Kd / Kd of best base at the position.
GGAATTAGAAATC was tested, and the binding signal was 1.02 Kd / Kd of best base at the position.
For GGAATTAGAGAAC, the binding signal was 2.43 Kd / Kd of best base at the position.
GGAATTACAAAAC was tested, and the binding signal was 109 Kd / Kd of best base at the position.
In the case of GGAATTAGGAAAC, the binding signal is reported as 2.63 Kd / Kd of best base at the position.
In the case of GGAATGAGAAAAC, the binding signal is reported as > 1590 Kd / Kd of best base at the position.
CGAATTAGAAAAC was tested, and the binding signal was 1.68 Kd / Kd of best base at the position.
For GGGATTAGAAAAC, the binding signal was 1.54 Kd / Kd of best base at the position.
With GGAGTTAGAAAAC the binding signal was 2.41 Kd / Kd of best base at the position.
For GGAATTTGAAAAC, the binding signal was 23.5 Kd / Kd of best base at the position.
